Records with an inconclusive call do not appear. Entries that show only a call come without a potency. Values without a mark were called inactive. The source made the active and inactive calls. Calls come from the whole dose curve.
Assay: p53 small molecule agonists, cell-based qHTS assay with rat liver microsomes: qHTS cell viability counter screen (AID 1963580); note: nearly all actives have a fitted effect of over 45% in size
Procedure, shortened: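 Viability is assessed in parallel with the p53 reporter read: HCT-116 p53RE-bla cells receive compounds plus rat microsomes and NADPH (0.5 mg/mL final apiece), incubate 16 h at 37 C, and then CellTiter-Glo luminescence is recorded.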

SMILES | Potency | activity change, negative = cytotoxicity
CCCCCCCCCC(=O)N(C)C | inactive | 
Cc1c(C)c2c(c(C)c1OC(=O)CCC(=O)O)CC[C@@](C)(CCC[C@H](C)CCC[C@H](C)CCCC(C)C)O2 | inactive | 
CCC(C)C(=O)OC (stereo not drawn) | inactive | 
O=C(O)c1cc(C(=O)O)c(C(=O)O)cc1C(=O)O | inactive | 
NCC(=O)CCC(=O)O | inactive | 
COc1cc2c(N3CCN(C(=O)Nc4ccc(OC(C)C)cc4)CC3)ncnc2cc1OCCCN1CCCCC1 | inactive | 
CC(C)C(=O)Nc1cccc(C(F)(F)F)c1 | inactive | 
Cc1ccc2cccnc2c1 | inactive | 
CO[Si](CCCS)(OC)OC | inactive | 
S=C(SSSSSSC(=S)N1CCCCC1)N1CCCCC1 |  | -21.4% [at 13.5 µM]
CC/C(=C\C(=N/O)C(N)=O)C(C)[N+](=O)[O-] (stereo not drawn) | inactive | 
COc1ccccc1Oc1c(NS(=O)(=O)c2ccc(C(C)(C)C)cc2)nc(-c2ncccn2)nc1OCCO | inactive | 
C=C(C)C(=O)OCC(O)CO (stereo not drawn) | inactive | 
COc1cc(O)cc(O)c1 | inactive | 
CCCCCCCCN(C)CCCCCCCC | inactive | 
CN1CCCN=C1COC(=O)C(O)(c1ccccc1)C1CCCCC1 (stereo not drawn) | inactive | 
CC(C)(C)C1CCC(=O)CC1 | inactive | 

SMILES | Potency | activity change, negative = cytotoxicity
CC1=CCC2C(C1)C2(C)C (stereo not drawn) | inactive | 
O=C(O)CCCC[P+](c1ccccc1)(c1ccccc1)c1ccccc1 | inactive | 
CCCCOCC(C)O (stereo not drawn) | inactive | 
C=CCOC(=O)/C=C\C(=O)OCC=C | inactive | 
O=C(Nc1ccccc1)c1ccccc1O | inactive | 
CC(C)OC(=O)C(C)N(C(=O)c1ccccc1)c1ccc(F)c(Cl)c1 (stereo not drawn) | inactive | 
Cc1ccnc2ccccc12 | inactive | 
CC(C)=CCC[C@H](C)CCO | inactive | 
CCOCCOCCOC(C)=O | inactive | 
CCn1cc(C(=O)O)c(=O)c2cc(F)c(N3CCN(C)CC3)cc21 |  | -0.739% [at 13.5 µM]
CC[C@@H](CO)NCCN[C@@H](CC)CO | inactive | 
CCOCCn1c(C2CCN(CCc3ccc(C(C)(C)C(=O)O)cc3)CC2)nc2ccccc21 | inactive | 
Cc1ccccc1C#N | inactive | 
OCc1ccccn1 | inactive | 
Cc1cc(C(=O)O)ccc1[N+](=O)[O-] | inactive | 
CN(C)CCN1CCN(c2cccc(Cl)c2)C1=O | inactive | 
